From PubChem BioAssay (NCI)
Values joined by “and” are separate entries in the source; they are usually repeats but may differ in a detail not shown here. Equal values may be shown once. The panel holds about 83,000 compounds, 20% with a hit somewhere; the sample as a whole holds those more often.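 Treatment: one concentration, 48 hours, 96-well format. Scoring: percent growth, with anything below 10 considered active.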 Active and inactive are the calls of the source.

tested on: MDA-MB-468 breast; experiment: NCI-60 one-dose screen, 48 h (100 = growth as untreated, 0 = no growth, -100 = all killed); conditions: 10 µM unless noted

Row | Structure (SMILES) | growth
1 | COc1ccc([C@H]2[C@H](C(=O)Nc3cccnc3)c3ccccc3C(=O)N2c2ccccc2)cc1 | 97.7% (inactive)
2 | CC(=O)c1c(O)c(C)c(O)c2c1OC1=CC(=O)/C(=C(/C)N)C(=O)C12C (stereo not drawn) | 74.6% (inactive)
3 | C=C(C)CCC(C)N1CCC(N2CCC(C(=O)NCCc3ccccc3)CC2)CC1 (stereo not drawn) | 48.4% (inactive)
4 | COc1cc2c(cc1OC)C(Sc1ccc(C)cc1)c1c(nc(N)c(C#N)c1N)O2 (stereo not drawn) | -46.7% (active)
5 | CC(C)(C)[Si](C)(C)OC1[C@@H](O[Si](C)(C)C(C)(C)C)[C@@H](CNC(=O)NC(=O)NC(=O)CI)O[C@H]1n1cnc2c(NC(=O)Nc3ccccc3)ncnc21 (stereo partly drawn) | 75.5% (inactive)
6 | CC(C)NCC(O)c1ccc(O)c(O)c1 (stereo not drawn) | 89.3% (inactive) and 104% (inactive) and 97.9% (inactive)
7 | Cc1ncc([N+](=O)[O-])n1CCOc1ccc(C(=O)/C=C/c2ccc(C(F)(F)F)cc2)cc1 | 71.3% (inactive)
8 | CNc1ccc(Nc2ccc(S(=O)(=O)O)cc2)c2c1C(=O)c1ccccc1C2=O | 98.6% (inactive)
9 | CCOc1ccc(NC2=C(Cl)C(=O)c3ccccc3C2=O)cc1 | 64.9% (inactive)
10 | COc1ccc(C(C)=C(c2ccc(OCCN3CCCCCC3)cc2)c2ccc(OCCN3CCCCCC3)cc2)cc1 | -69.5% (active)
11 | COc1ccc(OC)c(/C=C2\CCc3ccccc3C2=O)c1 | -5.15% (active)
12 | COc1ccc(-c2cnc3c(-c4cccc5cnccc45)cnn3c2)cc1 | 47.9% (inactive)
13 | COc1ccc(CCN2C(=O)CSC2=S)cc1 | 12.9% (inactive)
